Data published in PubChem BioAssay.
“And” between values parts separate entries of the source, which are not always exact repeats. Equal values may be shown once. A structure can be active in one record and inactive in another. The source made the active and inactive calls. Unless noted, no stated cut-off is given here; in the data, active means inhibition above about 80%; inactive means the rest.

Assay: compounds altering circadian rhythm period length – cell-based, LOPAC library, luminescence reporter (AID 2774; call rule not given here;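 further: values are relative to mean of DMSO wells on each plate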)
Details: circadian reporter cells, at 7 µM, actives lie on both sides

| SMILES | period change |
| --- | --- |
| C[C@]12CC[C@H](OS(=O)(=O)O)CC1=CC[C@@H]1[C@@H]2CC[C@]2(C)C(=O)CC[C@@H]12 | -0.035 h (inactive) |
| CN1C[C@@H](CS(=O)(=O)N(C)C)C[C@@H]2c3cccc4c3c(cn4C)C[C@H]21 | -0.105 h (inactive) |
| COc1cc(CCN)ccc1O | -0.1 h (inactive) |
| COc1ccc(CCN)cc1O | 0.08 h (inactive) |

Assay: galactose survival enhancers in mitochondrial complex I cybrids – cell-based, galactose medium, ATP luminescence, primary screen (AID 1645843;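 active means z-score of at least 1.8 in each of two replicates, scored against plate mean and spread of sample wells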;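 further: positive z means more ATP and so rescue of galactose-driven cybrid death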)
Details: complex I mutant cybrid cells, 72 h, stronger effect = higher value

| SMILES | z-score |
| --- | --- |
| O=c1c2cc(F)ccc2ncn1Cc1cn2ccccc2n1 | 0.245 (inactive) |
| CC(CCCC(C)(C)O)NC(C)Cc1ccccc1F (stereo not drawn) | -0.515 (inactive) |
| CC(CCCC(C)(C)O)CCNC(C)Cc1ccsc1 (stereo not drawn) | -0.475 (inactive) |
| COc1ccc(CN2CCN(C)C(CCO)C2)c(OC)c1OC (stereo not drawn) | -0.21 (inactive) |
| CN1CCC(N(C)CCC2CCOCC2)CC1 | 0.38 (inactive) |
| CCCOC1CCCN(C2CCN(C)CC2)C1 (stereo not drawn) | -0.46 (inactive) |

Assay: growth inhibition, single agent or in combination, cell-based, chromothripsis tumors, cisplatin or BGB combos (AID 1671449);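 further: cells exposed for 96 hours; 0% = vehicle DMSO and 100% = killing by high DMSO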
Details: LFS_MB_P medulloblastoma cells, at 0.5 µM, stronger effect = higher value

| SMILES | inhibition |
| --- | --- |
| Cc1c(N)nc(C(CC(N)=O)NCC(N)C(N)=O)nc1C(=O)NC(C(=O)NC(C)C(O)C(C)C(=O)NC(C(=O)NCCc1nc(-c2nc(C(=O)NCCC[S+](C)C)cs2)cs1)C(C)O)C(O[C@@H]1O[C@@H](CO)[C@@H](O)[C@H](O)[C@@H]1O[C@H]1O[C@H](CO)[C@@H](O)[C@H](OC(N)=O)[C@@H]1O)c1cnc[nH]1 (stereo partly drawn) | -26.9% (inactive) and -11.5% (inactive) |
| O=c1[nH]c(=O)n(C2OC(CO)C(O)C2O)cc1F (stereo not drawn) | -2.55% (inactive) |
| O=P(O)(NCCCl)NCCCl | -22.2% (inactive) |
| CC1(C)C(C(=O)Nc2ccc(S(=O)(=O)c3ccc(NC(=O)C4C(C)(C)C4(C)C)cc3)cc2)C1(C)C | -7.93% (inactive) |
| CCC1(O)C(=O)OCc2c1cc1n(c2=O)Cc2cc3ccccc3nc2-1 (stereo not drawn) | 88.2% (active) and 9.86% (inactive) |
| NC(Cc1ccc(N(CCCl)CCCl)cc1)C(=O)O (stereo not drawn) | -11.1% (inactive) |
| COc1cc([C@@H]2c3cc4c(cc3[C@H](O)[C@H]3COC(=O)[C@H]23)OCO4)cc(OC)c1O | -9.98% (inactive) and 8.43% (inactive) |
| COc1cc(C2c3cc4c(cc3C(O)C3COC(=O)C23)OCO4)cc(OC)c1OC (stereo not drawn) | 9.19% (inactive) |
